Records with an inconclusive call do not appear. A number with no mark means an inactive call. Calls of active or inactive are those of the source. Calls follow the shape of the dose curve; as a rule, active = well fitted inhibition curve with a large enough effect; inconclusive = small, poorly fitted or top-dose-only effect; inactive = flat fitted curve, though single readings scatter.
test system: NIH3T3; test: Cytotoxic Profiling of Annotated Libraries Using Quantitative High-Throughput Screening (AID 1296008); settings: Five cell lines viability, CellTiter-Glo ATP luminescence, 48-72 h; max response: stronger effect = lower value; also: nearly all actives have a fitted effect of over 60% in size
How it was run: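 Cytotoxicity was measured as CellTiter-Glo ATP luminescence, read after 10 min at room temperature. Compound treatment of the cells lasted 48 or 72 hr at 37 degrees Celsius in a qHTS format.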
% is scaled to controls: 0 for no effect and ±100 for the full control effect.

SMILES	max response [%]	outcome
Cc1ncc([N+](=O)[O-])n1CC(O)CCl (centres undefined)	-5.9	
C[C@@H]1CCN(C(=O)[C@H](CCCN=C(N)N)NS(=O)(=O)c2cccc3c2NC[C@H](C)C3)[C@@H](C(=O)O)C1		inactive
C[C@H](NC(CCc1ccccc1)C(=O)O)C(=O)N1CCC[C@H]1C(=O)O (some centres undefined)	1.23	
Oc1ccc(C(O)CNCCCCCCNCC(O)c2ccc(O)c(O)c2)cc1O (centres undefined)	0.438	
CCCCC(CC)COC(=O)c1ccccc1O (centres undefined)		inactive
N[C@H](C(=O)O)c1ccc(O)cc1	-1.62	
NC(=O)NC(=O)Cc1ccccc1	3.84	
C#CCN(C)Cc1ccccc1	3.32	
NS(=O)(=O)c1cc2c(cc1C(F)(F)F)NC(Cc1ccccc1)NS2(=O)=O (centres undefined)		inactive
O=C1N=C(O)CN1/N=C/c1ccc(-c2ccc([N+](=O)[O-])cc2)o1	-4.3	
CCCCCCCCCCCCCCCCCCOCC(O)CO (centres undefined)	4.13	
NCCNCCNCCNCCN	-0.231	
CN(C)CCCO[C@@H]1[C@H]2OC(C)(C)O[C@H]2O[C@@H]1C(O)CO (some centres undefined)	-0.499	
OC[C@H]1O[C@@H](O[C@@H]2[C@@H](CO)O[C@](O)(CO)[C@H]2O)[C@H](O)[C@@H](O)[C@H]1O	4.19	
N[C@@H](CSSC[C@H](N)C(=O)O)C(=O)O	0.783	
CC1(C)CO[C@@H](CC(=O)O)CN1	-2.92	
CC1=C(C/C=C(\C)CCC[C@H](C)CCC[C@H](C)CCCC(C)C)C(=O)c2ccccc2C1=O	1.11	
COc1cc(C(=O)N2CCOCC2)cc(OC)c1OC		inactive
CCCCC/C(C=O)=C\c1ccccc1		inactive
CC(=O)Nc1ccc(/C=N/NC(N)=S)cc1	-3.1	

SMILES	max response [%]	outcome
O=C1OC(OC(=O)c2cccnc2Nc2cccc(C(F)(F)F)c2)c2ccccc21 (centres undefined)	-3.9	
O=C(O)CN1C(=O)c2cccc3cccc(c23)C1=O	0.928	
CN1[C@@H]2CC[C@H]1CC(OC(=O)C(O)c1ccccc1)C2 (some centres undefined)		inactive
O=C(Oc1ccccc1C(=O)O)c1ccccc1O		inactive
CC(COc1ccccc1)NC(C)C(O)c1ccc(O)cc1 (centres undefined)		inactive
CCN(CC)CCOC(=O)C1(C2CCCCC2)CCCCC1	1.01	
Cc1cc(O)cc2c1O[C@](C)(CCC[C@H](C)CCC[C@H](C)CCCC(C)C)CC2		inactive
O=S(=O)(O)c1cc(I)c(O)c2ncccc12	-0.492	
Cc1ncc(COP(=O)(O)O)c(C=O)c1O	3.84	
CO/N=C(\C(=O)N[C@@H]1C(=O)N2C(C(=O)O)=C(CSc3nc(=O)c(O)nn3C)CS[C@H]12)c1csc(N)n1		inactive
O=C(O)COc1nn(Cc2ccccc2)c2ccccc12	2.16	
CCCc1c(OCCCCc2nn[nH]n2)ccc(C(C)=O)c1O	2.45	
COc1ccc2cc1Oc1cc3c(cc1OC)CC[N+](C)(C)[C@H]3Cc1ccc(cc1)Oc1c(OC)c(OC)cc3c1[C@@H](C2)[N+](C)(C)CC3		inactive
NC1CCN(c2cccc(Cl)n2)CC1		inactive
Nc1cc(=O)[nH]c(N)n1	-15.9	
CC(O)COc1ccccc1 (centres undefined)	-1.73	
CC1CC(OC(=O)C(O)c2ccccc2)CC(C)(C)N1C (centres undefined)		inactive
O=C1O[C@H](CO)[C@@H](O)[C@H](O)[C@H]1O	-2.57	
NC(CSCC(=O)O)C(=O)O (centres undefined)		inactive
